Experimental findings from PubChem BioAssay AID1745849 (National Center for Advancing Translational Sciences (NCATS), 2022) are described below.

The campaign covered roughly 2,100 compounds. About 320 (15%) were called active. Not shown: some 52% with an inconclusive outcome. Calls follow the shape of the dose curve; as a rule, active = well fitted cell-killing curve with a large enough effect; inconclusive = small, poorly fitted or top-dose-only effect, or effect the other way; inactive = flat fitted curve, though single readings scatter. The list shows a part of the results. A call without a number means that no potency is given here.
Potency is read from the fitted curve at half-maximal effect.

The nature of the experiment: Viability Counterscreen for CMV-Luciferase Assay of Inhibitors of ATXN expression. Also: nearly all actives have a fitted effect of over 55% in size. The conditions noted are these: HEK-293 CMV-luciferase cells viability, protease fluorescence, 24 h. In a few lines:
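HEK-293 cells stably expressing CMV-luciferase, treated 24 hr at 37 °C with compounds (several concentrations). Viability by Gly-Phe-AFC fluorescence (25 uM final, 30 min); reporter by SteadyGlo luminescence after 5 min.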
(In general: Counterscreens check selectivity or assay interference.)
Consider `COC(=O)c1ccc(Oc2nc(NC(C)C)nc(N(C)C)n2)cc1`, for which the Potency result is “inactive”.
As to `C/C(=N\NC(=O)C(C)n1nc(C)c([N+](=O)[O-])c1C)c1ccccc1O` (stereo not drawn), the Potency result was “inactive”.
Under `O=C(NNc1nc2ccc(Cl)cc2s1)c1cc(-c2cccs2)nc2ccccc12` stands “inactive”; under `CCn1c(-c2ccc(C)cc2)nn(CC(=O)NCCc2ccccc2)c1=S`, “inactive”.
For the compound `CCCc1cc(=O)[nH]c(-n2[nH]c3c(c2=O)CCCC3)n1`, the Potency was 22.4 µM (active).
Under `O=S(=O)(c1ccc2nc(COc3ccc(Cl)cc3Cl)[nH]c2c1)N1CCOCC1` stands “inactive”.
Under `CCC(=O)NC(c1ccc(C)cc1)c1cc([N+](=O)[O-])c2cccnc2c1O` (stereo not drawn) stands 15.8 µM (active).
Next, `O=C(Nc1nc(-c2ccc(S(=O)(=O)N3CCOCC3)cc2)cs1)c1ccccc1`: “inactive”.
In the case of `C=CCOC(=O)C1=C(C)NC(SCC)=C(C#N)C1c1ccc(Cl)cc1` (stereo not drawn), the Potency entry is “inactive”.
Turning to `NC(=S)n1[nH]c(-c2ccc([N+](=O)[O-])cc2)c(N=Nc2cccc(Cl)c2)c1=O`, the Potency is 14.1 µM (active).
Next, `Cc1ccccc1SCC(=O)N1CCN(c2ccc(C(F)(F)F)cn2)CC1`: “inactive”; `COc1ccc(-c2csc(NC(=O)c3ccccc3NS(=O)(=O)c3ccc(F)c(F)c3)n2)cc1`: 2.24 µM (active).
Next, `Cc1nc2ccccc2c(=O)n1/N=C/c1c(O)ccc2oc3c(c12)CCCC3`: “inactive”; `CN1CCC(N(C)C(=O)c2ccc(Cl)c(S(=O)(=O)N3CCc4ccccc43)c2)CC1`: “inactive”.
Under `CC(C)(C)c1ccc(OCCCC(=O)NNC(=O)c2ccccc2O)cc1` stands 25.1 µM (active).
`O=C(NNCc1ccccc1)c1ccccc1`: the Potency result is “inactive”.
For the compound `CCOC(=O)c1c(NC(=O)C(Sc2ccccc2)c2ccccc2)sc(C(=O)N(C)C)c1C` (stereo not drawn), the Potency result is “inactive”.
On to `N#C/C(=N\Nc1cccc([N+](=O)[O-])c1)C(=O)c1ccc(Br)cc1`, for which the Potency was 2.24 µM (active).
Next, `COc1cc2c(C(=O)N3CCOCC3)c(CSc3ccccc3)n(C)c2cc1Br`: “inactive”.
Turning to `O=S(=O)(Cc1cc(NCc2ccccc2)nc(-c2ccccn2)n1)c1ccccc1`, the Potency result is “inactive”.
Under `Cc1ccc(CN2CC(C(=O)Nc3ncc(C)s3)CC2=O)cc1` (stereo not drawn) stands “inactive”; under `Cn1c2c(c(=O)[nH]c1=O)C(c1cccc(O)c1)C1=C(N2)c2ccccc2C1=O` (stereo not drawn), 11.2 µM (active).
Next, `CN(C)C(CNC(=O)c1cccc(S(=O)(=O)N2CCN(c3ccc(F)cc3)CC2)c1)c1ccccc1` (stereo not drawn): “inactive”; `Cc1ccc(OCC(=O)c2cc(C)n(Cc3cccs3)c2C)c([N+](=O)[O-])n1`: “inactive”.
Next, `CC(=O)NC(c1cccc([N+](=O)[O-])c1)c1ccc2cccnc2c1O` (stereo not drawn): 1.58 µM (active); `CCOc1ccc(-c2c[n+]3c(n2-c2ccccc2)CCCCC3)cc1`: “inactive”; `CC(C)Cn1c(/C=N/Nc2nc3ccccc3[nH]2)nc2ccccc21`: “inactive”.
With `O=C(NCCc1csc(-c2cccnc2)n1)c1cccc(Cl)c1`, the Potency entry is “inactive”.
Next, `O=C(N/N=C/c1cc([N+](=O)[O-])ccc1O)c1cccc2cc[nH]c12`: 7.94 µM (active); `O=C(NNc1ccnc2cc(Cl)ccc12)C1CCCCC1`: “inactive”.
Under `CCCC[C@@H](CNC)NC[C@H](NCCCCC1CCCCC1)C(C)C` stands 28.2 µM (active); under `C(=N\NC(=Nc1ccccc1)c1ccccn1)/c1ccccn1`, “inactive”.
Turning to `CCOC(=O)c1c(NC(=O)COC(=O)CNC(=O)c2ccco2)sc(C)c1C`, the Potency entry was “inactive”.
Next, `Cc1ccc(Nc2c(-c3ccccn3)nc3cccc(C)n23)cc1`: 3.98 µM (active).
Next, `CCn1cc(C(=O)NCCCN2CCCC(C)C2)c(=O)c2cc(S(=O)(=O)N3CCc4ccccc4C3)ccc21` (stereo not drawn): “inactive”.
Under `O=C(Nc1ccc(NC(=O)c2ccco2)cc1)c1ccc2c(c1)OCCO2` stands “inactive”; under `CCCCCn1c(=N)n(CC(O)COc2ccccc2OC)c2ccccc21` (stereo not drawn), 3.16 µM (active).
Take `CCn1cc(C(=O)NCc2cccc(F)c2)c(=O)c2cc(F)c(N3CCN(C(=O)c4ccco4)CC3)cc21`: the Potency was 22.4 µM (active).
Under `Cc1c(CC(=O)NCCCC(=O)O)c(=O)oc2cc3c(cc12)CCC(C)(C)O3` stands “inactive”; under `NNc1nc(N)c2c(n1)-c1ccccc1CC21CCCC1`, “inactive”; under `CC[C@]12c3[nH]c4ccc(Cl)cc4c3CCN1C(=O)[C@@H](CC(=O)NCC13CC4CC(CC(C4)C1)C3)C[C@@H]2C(=O)N1CCN(C(=O)C2CC2)CC1`, 22.4 µM (active).
Under `CN(c1ccccc1)c1ccc(/C=N/NC(=O)CC#N)cc1` stands “inactive”.
Under `C/C(=N\NC(=O)CSCc1ccc([N+](=O)[O-])cc1)c1ccccc1O` stands “inactive”; under `CS(=O)(=O)Nc1ccccc1C(=O)Nc1cc(Cl)cc(Cl)c1`, “inactive”; under `NC1=NC[C@H](Cc2ccccc2)N1CCCCC1CCCCC1`, “inactive”.
As for `COc1ccc(C(=O)Nn2c(SCC(=O)c3ccccc3)nc3ccccc3c2=O)cc1`, the Potency entry is “inactive”.
Next, `CC1=C(CC[C@@H](C)CO)OC2CC3C4CCC5CC(O)CCC5(C)C4CC(=O)C3(C)C12` (stereo partly drawn): “inactive”; `CC(=O)C(=Cc1cccc(C#N)c1)C(=O)c1ccccc1`: 22.4 µM (active); `COC(=O)[C@H]1C[C@H](OC(=O)NC2CC2)[C@@]2(O)CN(S(=O)(=O)c3ccc(C)cc3)CC2[C@H]1C(=O)OC` (stereo partly drawn): “inactive”.
Next, `CCN(CC(=O)Nc1cccc(OC)c1)CC(=O)Nc1ccc(Br)c(C)c1`: 17.8 µM (active); `Cc1nc(-c2c(C(F)(F)F)noc2-c2ccc(O)cc2O)cs1`: “inactive”.
Next, `COc1ccc(CC(N)c2csc(NC(=O)c3ccccc3OC)n2)cc1` (stereo not drawn): “inactive”.
For the compound `Oc1ccc2ccccc2c1/C=C/c1ccc2c(Br)cc(Br)c(O)c2n1`, the Potency entry was “inactive”.
Under `CCOC(=O)C(CC)(CC)C(=O)/C=C/c1ccc(OC)cc1` stands “inactive”.
Under `Cc1cc(C)c2c(c1)/C(=C/C(=O)c1ccc(Br)s1)C(=O)N2` stands 3.16 µM (active).
Regarding `Cc1cc(N/N=C/c2ccc(O)cc2O)nc(-n2nc(C)cc2C)n1`, the Potency is 10 µM (active).
Next, `CCOc1ccccc1NC(=O)CCCc1nc2ccccc2c(=O)[nH]1`: “inactive”; `CSc1cccc(NC(=O)c2ccc(CN3CCc4ccccc4C3)cc2)c1`: “inactive”.
For `CC(=O)Nc1cccc(-c2ccnc3c2CC(C)(C(=O)Nc2ccc(Cl)c(C(F)(F)F)c2)O3)c1` (stereo not drawn), the Potency is 28.2 µM (active).
Under `O=c1c(Cc2ccccc2)c(O)nc2n1CCS2` stands “inactive”; under `CCc1nc2ccc(C(=O)N(C)Cc3ccccc3)cn2c1N(C)Cc1ccc(OC)cc1`, “inactive”; under `CCOC(=O)C1CCN(c2cc3c(cc2NC(=O)c2ccccc2OCC)n(C)c(=O)n3C)CC1`, “inactive”.
Under `Cc1cc(N/N=C/c2ccccc2[N+](=O)[O-])nc(-n2nc(C)cc2C)n1` stands 12.6 µM (active); under `NC(=O)C1CCN(C2=C(Cl)C(=O)c3ccccc3C2=O)CC1`, “inactive”; under `COc1cc(C#Cc2c(-c3cncn3C)n(C)c3ccc(-c4ccc(CN5CCOCC5)cc4)cc23)cc(OC)c1`, “inactive”.
Next, `O=C(Nc1ccc2c(c1)CCC2)C1CCN(c2c3c(nc4ncnn24)CCC3)CC1`: “inactive”; `Cc1ccc(C(=O)N(C)CC(=O)Nc2ccc(Cl)c(C(F)(F)F)c2)cc1S(=O)(=O)N1CCCCC1`: 20 µM (active).
`COc1ccc(CNC(=O)CSc2nc(-c3ccccc3)cc(-c3cccs3)c2C#N)cc1`: the Potency result was “inactive”.
Under `Nc1ccn(C2OC(COP(=O)(O)O)C(O)C2O)c(=O)n1` (stereo not drawn) stands “inactive”; under `Cc1cc(C)c(CSc2ncc(-c3ccc([N+](=O)[O-])cc3)[nH]2)c(C)c1`, “inactive”; under `O=C(NC(Nc1ncc(S(=O)(=O)c2ccc([N+](=O)[O-])cc2)s1)(C(F)(F)F)C(F)(F)F)c1ccc(Cl)cc1`, 10 µM (active).
Under `COc1ccc(-c2sc3ccc(OC)cc3c2-c2ccc(O)cc2)cc1` stands “inactive”.
Under `Cc1ccc(NS(=O)(=O)c2cc3c4c(cccc4c2)C(=O)NC3=O)cc1C` stands “inactive”.
`CN(CCc1ccccc1)c1cc2c(c3c1ccn3C)C1CCC2O1` (stereo not drawn): the Potency result is “inactive”.
In the case of `Cc1cc(C)c(C(=O)/C=C/c2ccc(C(C)C)cc2)c(=O)[nH]1`, the Potency was 17.8 µM (active).
Under `O=c1c2c(-c3ccccc3)csc2nc2c3ccccc3c(NCCN3CCOCC3)nn12` stands “inactive”; under `NS(=O)(=O)c1ccc(CCNC(=O)COC(=O)/C=C/c2cc(Br)ccc2F)cc1`, “inactive”.
Next, `Cc1cc(NCc2ccccn2)n2nc(C)c(-c3ccc(Cl)cc3)c2n1`: 20 µM (active); `COc1ccc(CNC(=O)c2ccc(-c3cccnc3)c3ccoc23)cc1OC`: “inactive”.
Under `CCCCOc1ccc(NC2=NC3(CCCC3)N=C(N)N2)cc1` stands “inactive”; under `NC(=O)c1c(NC(=O)c2ccc(S(=O)(=O)N3CCOCC3)cc2)sc2c1CCCCC2`, “inactive”; under `O=C(Nc1ccccc1NC(=O)NC1CCCCC1)NC1CCCCC1`, 20 µM (active).
As for `Cc1ccc(NC(=O)CCC(=O)c2cc(C)sc2C)nc1`, the Potency result was “inactive”.
With `Cn1c(CCc2nc3ccccc3[nH]2)nnc1SCC#N`, the Potency entry is “inactive”.
Under `CCCC/C(C)=N/NC(=O)c1cn(-c2ccccc2)nc1-c1ccccc1` stands “inactive”; under `O=C(Nc1cccc(S(=O)(=O)N2CCOCC2)c1)c1ccc2c(=O)n3c(nc2c1)CCCCC3`, “inactive”.
As to `CCOC(=O)c1cnc(-n2nc(C)cc2C)nc1NC1CCCC1`, the Potency entry was “inactive”.
Consider `O=C(N/N=C/c1cc([N+](=O)[O-])ccc1O)c1ccc(COc2ccc3c(c2)CCC3)o1`, for which the Potency is 11.2 µM (active).
Under `O=C(/C=C/c1ccc(Cl)cc1)Nc1ccc(CN2CCOCC2)cc1` stands “inactive”; under `Cc1ccc(NC(=O)CN2C(=O)c3ccccc3S2(=O)=O)cc1C`, “inactive”.
Next, `Cc1c(C(=O)Nc2nccs2)sc2nc(-c3cccs3)cc(C(F)(F)F)c12`: “inactive”; `COc1ccc(CNC(=O)Nc2nc(C(N)Cc3ccc(Cl)cc3)cs2)cc1` (stereo not drawn): 22.4 µM (active); `Cc1ccc(CN2CCC(c3nc4ccc(Cl)cc4[nH]3)CC2)cc1`: “inactive”.
`O=C1c2cccc3cc([N+](=O)[O-])cc(c23)C(=O)N1CCN1CCCC1`: the Potency is 1.58 µM (active).
As for `Cn1c(N)c(C(=O)Nc2ccc(-c3ccccc3)cc2)sc1=S`, the Potency entry was “inactive”.
Under `COc1ccc2c(c1)C(SCC(=O)NCCc1ccc(Cl)cc1)CC(C)(C)O2` (stereo not drawn) stands “inactive”; under `CCOC(=O)c1c(NC(=O)COC(=O)Cn2cnc3ccccc32)sc(C)c1C`, “inactive”.
Regarding `S=C(Nc1ccccc1)Nc1ccc(OCc2ccc(Cl)cc2Cl)cc1`, the Potency entry was “inactive”.
